Source: PubChem BioAssay (NCATS)
Inconclusive results are not listed. Active and inactive are the calls of the source. The call rests on the fitted dose curve; in most records, active means well fitted inhibition curve with a large enough effect; inconclusive means small, poorly fitted or top-dose-only effect; inactive means flat fitted curve, though single readings scatter.

Assays:
Assay in all cases: qHTS profiling for inhibitors of Plasmodium falciparum proliferation (AID 504749); further: nearly all actives have a fitted effect of over 60% in size
Details in all cases: P. falciparum in erythrocytes, SYBR Green DNA, 72 h; series mostly up to 28.7 µM
CP262 = test system: CP262
Outline: (§1)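 Parasite proliferation within erythrocytes, 72 h exposure. Endpoint: SYBR Green I fluorescence after overnight lysis at room temperature. Controls: 0.29 uM artemisinin, DMSO.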

CP265 = test system: CP265
Outline: as §1

CP266 = test system: CP266
Outline: as §1

CP268 = test system: CP268
Outline: as §1

CP269 = test system: CP269
Outline: as §1

CP286 = test system: CP286
Outline: as §1

CP291 = test system: CP291
Outline: as §1

CP297 = test system: CP297
Outline: as §1

CP305 = test system: CP305
Outline: as §1

CP315 = test system: CP315
Outline: as §1

CP325 = test system: CP325
Outline: as §1

CP329 = test system: CP329
Outline: as §1

DFO2036 = test system: DFO2036
Outline: as §1

DIV14 = test system: DIV14
Outline: as §1

DIV17 = test system: DIV17
Outline: as §1

DIV30 = test system: DIV30
Outline: as §1

Dd2 = test system: Dd2
Outline: as §1

ECU = test system: ECU
Outline: as §1

FAB9 = test system: FAB9
Outline: as §1

GB4 = test system: GB4
Outline: as §1

HB3 = test system: HB3
Outline: as §1

ICS = test system: ICS
Outline: as §1

JCK = test system: JCK
Outline: as §1

N140 = test system: N140
Outline: as §1

P93_24 = test system: P93_24
Outline: as §1

P94_40 = test system: P94_40
Outline: as §1

PAD = test system: PAD
Outline: as §1

PC15 = test system: PC15
Outline: as §1

PC49 = test system: PC49
Outline: as §1

SC27B = test system: SC27B
Outline: as §1

TAB109 = test system: TAB109
Outline: as §1

TAB113 = test system: TAB113
Outline: as §1

TAB165 = test system: TAB165
Outline: as §1

W2 = test system: W2
Outline: as §1

Measured: Potency

CCCC[C@H]1C(=O)N(c2ccccc2)N(c2ccc(O)cc2)C1=O
inactive: all assays above
